Laboratory results as given in PubChem BioAssay (NCI).
Compounds without any hit were thinned out: in the full panel of roughly 83,000, 20% have a hit.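 Single-concentration screen, 48 h exposure, 96-well plates. Endpoint: percent growth. Below 10 = active.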 Values without a mark were called inactive. The source made the active and inactive calls.

Legend:
Test in all cases: NCI-60 one-dose screen, 48 h (100 = growth as untreated, 0 = no growth, -100 = all killed)
Conditions in all cases: 10 µM unless noted
SR leukemia = tested on: SR leukemia
RPMI-8226 leukemia = tested on: RPMI-8226 leukemia
OVCAR-8 ovarian = tested on: OVCAR-8 ovarian
OVCAR-5 ovarian = tested on: OVCAR-5 ovarian
OVCAR-4 ovarian = tested on: OVCAR-4 ovarian
SK-OV-3 ovarian = tested on: SK-OV-3 ovarian
IGROV1 ovarian = tested on: IGROV1 ovarian
OVCAR-3 ovarian = tested on: OVCAR-3 ovarian
HS 578T breast = tested on: HS 578T breast
NCI/ADR-RES ovarian = tested on: NCI/ADR-RES ovarian

Which results are given for `Cc1ccc(-c2nc3nc(-c4ccc(F)cc4)nc(N4CCNCC4)c3o2)cc1`?
growth (SR leukemia): -29.5% (active); growth (RPMI-8226 leukemia): -47.2% (active); growth (OVCAR-8 ovarian): -50.1% (active); growth (OVCAR-5 ovarian): -14.6% (active); growth (OVCAR-4 ovarian): -77.1% (active); growth (SK-OV-3 ovarian): 107%; growth (IGROV1 ovarian): 42%; growth (OVCAR-3 ovarian): -94.7% (active); growth (HS 578T breast): -5.74% (active); growth (NCI/ADR-RES ovarian): -19.1% (active)

`Brc1c2c(c(Br)c3ccccc13)CCCC2` was tested. Which growth (SR leukemia) did it give?
The growth was 99%.

What about the growth (RPMI-8226 leukemia) of the same molecule?
Its growth is 100%.

And the growth (OVCAR-8 ovarian)?
Its growth is 91%.

And the growth (OVCAR-5 ovarian)?
The growth was 104%.

And the growth (OVCAR-4 ovarian)?
The growth was 112%.

And the growth (SK-OV-3 ovarian)?
The growth was 89.5%.

What about the growth (IGROV1 ovarian) of the same molecule?
The growth was 98.1%.

What about the growth (OVCAR-3 ovarian) of the same molecule?
Its growth is 110%.

What about the growth (HS 578T breast) of the same molecule?
The growth was 95.5%.

And the growth (NCI/ADR-RES ovarian)?
Its growth is 107%.

What does the source list for `COc1cc(NC(C)CCCNC(C)C)c2ncccc2c1OC` (stereo not given)?
growth (SR leukemia): 110%; growth (RPMI-8226 leukemia): 87.7%; growth (OVCAR-8 ovarian): 91.3%; growth (OVCAR-5 ovarian): 91.4%; growth (OVCAR-4 ovarian): 76.1%; growth (SK-OV-3 ovarian): 96.3%; growth (IGROV1 ovarian): 75.9%; growth (OVCAR-3 ovarian): 70%; growth (HS 578T breast): 91.9%; growth (NCI/ADR-RES ovarian): 85.4%

What does the source list for `CCSc1nc(NC)c2cc(-c3ccc(C(F)(F)F)cc3)ccc2n1`?
growth (SR leukemia): 94%; growth (RPMI-8226 leukemia): 94.8%; growth (OVCAR-8 ovarian): 102%; growth (OVCAR-5 ovarian): 104%; growth (OVCAR-4 ovarian): 96.2%; growth (SK-OV-3 ovarian): 96.1%; growth (IGROV1 ovarian): 97.2%; growth (OVCAR-3 ovarian): 110%; growth (HS 578T breast): 101%; growth (NCI/ADR-RES ovarian): 106%

What does the source list for `COc1cnc2c(c1)C(=O)c1c-2n(CCCNCCO)c(=O)c2ccncc12`?
growth (SR leukemia): -4.25% (active); growth (RPMI-8226 leukemia): -4.03% (active); growth (OVCAR-8 ovarian): -6.28% (active); growth (OVCAR-5 ovarian): -0.667% (active); growth (OVCAR-4 ovarian): -4.81% (active); growth (SK-OV-3 ovarian): 6.1% (active); growth (IGROV1 ovarian): 15.6%; growth (OVCAR-3 ovarian): 8.44% (active); growth (HS 578T breast): 23.5%; growth (NCI/ADR-RES ovarian): 58.8%

How did the growth (SR leukemia) turn out when `CCOC(=O)C1=C(NC)OCC1=O` was run?
Its growth is 93.6%.

What about the growth (RPMI-8226 leukemia) of the same molecule?
Its growth is 99.6%.

What about the growth (OVCAR-8 ovarian) of the same molecule?
Its growth is 98.6%.

What about the growth (OVCAR-5 ovarian) of the same molecule?
Its growth is 115%.

And the growth (OVCAR-4 ovarian)?
The growth was 112%.

And the growth (SK-OV-3 ovarian)?
Its growth is 110%.

What about the growth (IGROV1 ovarian) of the same molecule?
Its growth is 113%.

What about the growth (OVCAR-3 ovarian) of the same molecule?
The growth was 109%.

And the growth (HS 578T breast)?
The growth was 94.7%.

What about the growth (NCI/ADR-RES ovarian) of the same molecule?
Its growth is 105%.

With `CN1CCN(C(=O)c2ccc(NC(=O)Nc3ccc(-c4nc(N5CCOCC5)c5cccn5n4)cc3)cc2)CC1` as the molecule, how does the growth (SR leukemia) read?
Its growth is 3.45% (active).

And the growth (RPMI-8226 leukemia)?
The growth was -2.3% (active).

What about the growth (OVCAR-8 ovarian) of the same molecule?
The growth was -3.62% (active).

And the growth (OVCAR-5 ovarian)?
The growth was 0.331% (active).

And the growth (OVCAR-4 ovarian)?
Its growth is -20.2% (active).

And the growth (SK-OV-3 ovarian)?
The growth was -31.2% (active).

And the growth (IGROV1 ovarian)?
The growth was -29.2% (active).

What about the growth (OVCAR-3 ovarian) of the same molecule?
The growth was -5.24% (active).

And the growth (HS 578T breast)?
The growth was -28.9% (active).

And the growth (NCI/ADR-RES ovarian)?
Its growth is 60.5%.

Which results are given for `CCOC(=O)c1c(NC(=O)c2ccc(C(C)C)cc2)sc2c(CN(C)C)c(O)ccc12`?
growth (SR leukemia): -21.5% (active); growth (RPMI-8226 leukemia): -20% (active); growth (OVCAR-8 ovarian): 89.1%; growth (OVCAR-5 ovarian): 64.1%; growth (OVCAR-4 ovarian): 87.2%; growth (SK-OV-3 ovarian): 99.2%; growth (IGROV1 ovarian): 72.5%; growth (OVCAR-3 ovarian): 96.1%; growth (HS 578T breast): 86.2%; growth (NCI/ADR-RES ovarian): 72.6%

For `C=CCn1c(SCC(=O)Nc2ccc(C(=O)/C=C/c3ccc(Cl)cc3)cc2)nnc1-c1cc(-c2ccc(S(N)(=O)=O)cc2)nc2ccccc12`, which growth (SR leukemia) is on record?
The growth was 79.5%.

And the growth (RPMI-8226 leukemia)?
Its growth is 5.47% (active).

And the growth (OVCAR-8 ovarian)?
Its growth is 55.5%.

And the growth (OVCAR-5 ovarian)?
The growth was 96.7%.

And the growth (OVCAR-4 ovarian)?
Its growth is 90.2%.

And the growth (SK-OV-3 ovarian)?
The growth was 93.7%.

And the growth (IGROV1 ovarian)?
Its growth is 87.7%.

What about the growth (OVCAR-3 ovarian) of the same molecule?
The growth was 82.8%.

What about the growth (HS 578T breast) of the same molecule?
The growth was 98.2%.

And the growth (NCI/ADR-RES ovarian)?
Its growth is 100%.

How did the growth (SR leukemia) turn out when `Cn1ccc2c3c(ccc21)CC3=O` was run?
The growth was 108%.

And the growth (RPMI-8226 leukemia)?
Its growth is 106%.

And the growth (OVCAR-8 ovarian)?
Its growth is 107%.

And the growth (OVCAR-5 ovarian)?
Its growth is 102%.

What about the growth (OVCAR-4 ovarian) of the same molecule?
The growth was 119%.

What about the growth (SK-OV-3 ovarian) of the same molecule?
The growth was 113%.

What about the growth (IGROV1 ovarian) of the same molecule?
Its growth is 112%.

And the growth (OVCAR-3 ovarian)?
The growth was 117%.

And the growth (HS 578T breast)?
Its growth is 121%.

And the growth (NCI/ADR-RES ovarian)?
Its growth is 115%.

What does the source list for `N=C(N)c1ccc(-c2ccc(-c3cc(Cl)cc(Cl)c3)o2)o1`?
growth (SR leukemia): -50% (active); growth (RPMI-8226 leukemia): -33.6% (active); growth (OVCAR-8 ovarian): -41.7% (active); growth (OVCAR-5 ovarian): -72.2% (active); growth (OVCAR-4 ovarian): -76.3% (active); growth (SK-OV-3 ovarian): -59% (active); growth (IGROV1 ovarian): -52.5% (active); growth (OVCAR-3 ovarian): -87.9% (active); growth (HS 578T breast): 64.8%; growth (NCI/ADR-RES ovarian): -38.5% (active)

Which growth (SR leukemia) does the source give for `Cn1ccnc1C(=O)C(=O)Nc1ccc(CC(=O)Nc2ccccc2)cc1` here?
Its growth is 106%.

And the growth (RPMI-8226 leukemia)?
The growth was 107%.

And the growth (OVCAR-8 ovarian)?
Its growth is 109%.

And the growth (OVCAR-5 ovarian)?
Its growth is 101%.

What about the growth (OVCAR-4 ovarian) of the same molecule?
Its growth is 110%.

What about the growth (SK-OV-3 ovarian) of the same molecule?
The growth was 115%.

And the growth (IGROV1 ovarian)?
The growth was 103%.

What about the growth (OVCAR-3 ovarian) of the same molecule?
Its growth is 108%.

And the growth (HS 578T breast)?
The growth was 101%.

And the growth (NCI/ADR-RES ovarian)?
The growth was 103%.

With `CC1=Nc2cnc(Nc3ccc(OCCN4CCCC4)cc3)nc2Nc2ccccc21` as the molecule, how does the growth (SR leukemia) read?
The growth was 58.1%.

What about the growth (RPMI-8226 leukemia) of the same molecule?
Its growth is 78%.

What about the growth (OVCAR-8 ovarian) of the same molecule?
Its growth is 80.6%.

And the growth (OVCAR-5 ovarian)?
Its growth is 74%.

And the growth (OVCAR-4 ovarian)?
The growth was 62.9%.

What about the growth (SK-OV-3 ovarian) of the same molecule?
The growth was 43.8%.

And the growth (IGROV1 ovarian)?
Its growth is 23.1%.

And the growth (OVCAR-3 ovarian)?
Its growth is 76.4%.

What about the growth (HS 578T breast) of the same molecule?
The growth was 41.5%.

And the growth (NCI/ADR-RES ovarian)?
The growth was 82.7%.
